Reference: PubChem BioAssay (Tox21)
Records with an inconclusive call do not appear. Entries that show only a call come without a potency. Calls of active or inactive are those of the source. Unless noted, the call rests on the fitted dose curve; in most records, active means well fitted curve in the direction sought with a large enough effect in the repeat runs; inconclusive means weak or mixed curves; inactive means no such curve, though single readings can be large; an effect the other way counts as inactive or inconclusive.

Key:
[1] = qHTS assay to identify small molecule antagonists of the thyroid receptor (TR) signaling pathway (AID 743065); further: nearly all actives have a fitted effect of over 55% in size; further: potency means the concentration at half of the fitted maximal effect
Summary of the method: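 GH3.TRE-Luc rat pituitary cells carrying two TR response elements driving luciferase were plated for 4 h, given compound plus 1 nM T3 (final), and incubated 23.5 h at 37 C. ONE-Glo luminescence measured reporter inhibition; CellTiter-Fluor fluorescence tracked cytotoxicity.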

[2] = test system: thyroid hormone receptor (rat, GH3 cells); experiment: qHTS assay to identify small molecule agonists of the thyroid receptor (TR) signaling pathway (AID 743066; calls by dose curve)
[3] = qHTS assay to identify small molecule antagonists of the estrogen receptor alpha (ER-alpha) signaling pathway - cell viability counter screen (AID 743074; calls by dose curve; further: nearly all actives have a fitted effect of over 45% in size)
[4] = qHTS assay to identify small molecule antagonists of the estrogen receptor alpha (ER-alpha) signaling pathway using the BG1 cell line - cell viability counter screen (AID 743081);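 further: compound given together with 17beta-estradiol as the ER stimulus; nearly all actives have a fitted effect of over 45% in size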; further: potency means the concentration at half of the fitted maximal effect
Aromatase (Homo sapiens) = Aromatase (Homo sapiens) (UniProt P11511); experiment: qHTS assay to identify aromatase inhibitors (AID 743083); further: series mostly up to about 70 µM; nearly all actives have a fitted effect of over 55% in size
[5] = qHTS assay to identify aromatase inhibitors - cell viability counter screen (AID 743084);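 further: cells stimulated with testosterone during compound exposure; nearly all actives have a fitted effect of over 55% in size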
[6] = biological target: Estrogen receptor (Homo sapiens) (UniProt P03372); experiment: qHTS assay to identify small molecule agonists of the estrogen receptor alpha (ER-alpha) signaling pathway (AID 743075; calls by dose curve)
[7] = biological target: Estrogen receptor (Homo sapiens) (UniProt P03372); experiment: qHTS assay to identify small molecule agonists of the estrogen receptor alpha (ER-alpha) signaling pathway using the BG1 cell line (AID 743079); further: nearly all actives have a fitted effect of over 20% in size
[8] = qHTS assay to identify small molecule antagonists of the estrogen receptor alpha (ER-alpha) signaling pathway using the BG1 cell line (AID 743080; calls by dose curve;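 further: BG1 cells stimulated with 17beta-estradiol alongside compound; series mostly up to about 70 µM; nearly all actives have a fitted effect of over 25% in size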)
Summary of the method: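 BG1-Luc-4E2 cells (endogenous full-length ER-alpha, 4xERE luciferase) hormone-starved 5 days in charcoal-stripped FBS, plated 4,000/well for 24 h, then compound plus 17beta-estradiol for 21.5 h at 37 C; ONE-Glo luminescence read.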

[9] = biological target: Estrogen receptor (Homo sapiens) (UniProt P03372); experiment: qHTS assay to identify small molecule antagonists of the estrogen receptor alpha (ER-alpha) signaling pathway (AID 743069; active means well fitted curve in the direction sought with a large enough effect in the signal ratio in the repeat runs, not every such curve was filed as active; the % refers to the signal ratio)
Summary of the method: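 Screening used a UAS-driven beta-lactamase reporter integrated into HEK293 cells expressing ER-alpha, stimulated with 17beta-estradiol alongside test compounds over 18 hr at 37C; signal came from LiveBLAzer B/G FRET fluorescence.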

Estrogen receptor (Homo sapiens), sequence (P03372 whole entry, looked up): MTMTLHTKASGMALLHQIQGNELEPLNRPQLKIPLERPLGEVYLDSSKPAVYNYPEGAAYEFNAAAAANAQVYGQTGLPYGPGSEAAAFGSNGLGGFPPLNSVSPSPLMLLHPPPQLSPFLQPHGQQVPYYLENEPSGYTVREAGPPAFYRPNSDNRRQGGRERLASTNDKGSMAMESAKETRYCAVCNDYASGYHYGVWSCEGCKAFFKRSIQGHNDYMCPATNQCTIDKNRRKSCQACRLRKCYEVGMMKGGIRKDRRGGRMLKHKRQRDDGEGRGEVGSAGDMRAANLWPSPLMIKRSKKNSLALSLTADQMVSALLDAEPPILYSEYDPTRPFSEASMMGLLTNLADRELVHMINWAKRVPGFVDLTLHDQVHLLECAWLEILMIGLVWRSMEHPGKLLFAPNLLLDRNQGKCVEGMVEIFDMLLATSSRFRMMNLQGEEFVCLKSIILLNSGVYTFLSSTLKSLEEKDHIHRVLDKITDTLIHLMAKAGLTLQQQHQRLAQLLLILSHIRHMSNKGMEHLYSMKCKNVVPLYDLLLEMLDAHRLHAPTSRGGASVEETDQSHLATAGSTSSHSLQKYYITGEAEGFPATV
Aromatase (Homo sapiens), sequence (P11511 whole entry, looked up): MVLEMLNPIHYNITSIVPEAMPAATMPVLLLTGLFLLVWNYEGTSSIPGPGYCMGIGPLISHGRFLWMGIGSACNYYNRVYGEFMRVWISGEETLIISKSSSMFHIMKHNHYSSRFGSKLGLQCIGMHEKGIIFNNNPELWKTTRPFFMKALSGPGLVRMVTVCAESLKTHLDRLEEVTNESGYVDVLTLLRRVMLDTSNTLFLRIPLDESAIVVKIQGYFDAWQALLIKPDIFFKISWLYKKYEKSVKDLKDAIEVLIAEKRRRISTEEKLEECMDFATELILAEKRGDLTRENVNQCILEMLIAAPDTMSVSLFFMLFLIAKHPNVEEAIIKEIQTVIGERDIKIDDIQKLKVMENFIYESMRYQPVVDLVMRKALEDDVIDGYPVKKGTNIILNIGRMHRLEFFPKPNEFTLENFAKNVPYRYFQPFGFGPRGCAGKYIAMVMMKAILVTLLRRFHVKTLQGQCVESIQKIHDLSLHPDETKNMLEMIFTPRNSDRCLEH

Nc1ccc(S(=O)(=O)NCc2ccccc2)cc1
Potency [1]: inactive | Potency [2]: inactive | Potency [3]: inactive | Potency [4]: inactive | Potency (Aromatase (Homo sapiens)): inactive | Potency [5]: inactive

CC[C@H]1OC(=O)[C@H](C)[C@@H](O[C@H]2C[C@@](C)(OC)[C@@H](O)[C@H](C)O2)[C@H](C)[C@@H](O[C@@H]2O[C@H](C)C[C@H](N(C)C)[C@H]2O)[C@](C)(O)C[C@@H](C)C(=O)[C@H](C)[C@@H](O)[C@]1(C)O
Potency [1]: inactive | Potency [2]: inactive | Potency [3]: inactive | Potency [4]: inactive | Potency (Aromatase (Homo sapiens)): inactive | Potency [5]: inactive

CCCCCCCCCCCCCCCCCC(=O)OCC(CC)CCCC (stereo unspecified)
Potency [1]: inactive | Potency [2]: inactive | Potency [4]: inactive | Potency (Aromatase (Homo sapiens)): inactive

CC(CCc1ccc(O)cc1)NCCc1ccc(O)c(O)c1 (stereo unspecified)
Potency [1]: inactive | Potency [3]: inactive | Potency [6]: inactive | Potency [7]: inactive | Potency [8]: inactive | Potency [4]: inactive

COC(CC(C)CCCC(C)(C)O)OC (stereo unspecified)
Potency [1]: inactive | Potency [2]: inactive | Potency [3]: inactive | Potency [4]: inactive | Potency (Aromatase (Homo sapiens)): inactive | Potency [5]: inactive

COc1ccc(C)cc1
Potency [1]: inactive | Potency [2]: inactive | Potency [3]: inactive | Potency [4]: inactive | Potency (Aromatase (Homo sapiens)): inactive | Potency [5]: inactive

CO[C@@H]1[C@@H](OC)[C@H](C)[C@@](O)(CC(=O)O)O[C@H]1[C@H](C)[C@H]1O[C@@]2(CC[C@@](C)([C@H]3CC[C@@](C)([C@@H]4O[C@@H]([C@H]5O[C@](C)(O)[C@H](C)C[C@@H]5C)C[C@@H]4OC4C[C@H](OC)[C@@H](OC)[C@H](C)O4)O3)O2)C[C@H](O)[C@H]1C (stereo partly specified)
Potency [1]: 335 nM (active) | Potency [6]: inactive | Potency [4]: 2980 nM (active) | Potency (Aromatase (Homo sapiens)): inactive

O=C(C(=O)c1ccco1)c1ccco1
Potency [2]: inactive | Potency [9]: inactive | Potency [3]: inactive | Potency [6]: inactive | Potency [7]: inactive | Potency [8]: inactive | Potency [4]: inactive | Potency (Aromatase (Homo sapiens)): inactive | Potency [5]: inactive

CC(C)(O)CCc1ccccc1
Potency [2]: inactive | Potency [9]: inactive | Potency [3]: inactive | Potency [6]: inactive | Potency [7]: inactive | Potency [8]: inactive | Potency [4]: inactive | Potency (Aromatase (Homo sapiens)): inactive | Potency [5]: inactive

CC(=O)OCC1=C(C(=O)O)N2C(=O)[C@@H](NC(=O)CSc3ccncc3)[C@H]2SC1
Potency [1]: inactive | Potency [2]: inactive | Potency [3]: inactive | Potency [4]: inactive | Potency (Aromatase (Homo sapiens)): inactive | Potency [5]: inactive

CC(O)Cn1cnc2c1c(=O)n(C)c(=O)n2C (stereo unspecified)
Potency [1]: inactive | Potency [2]: inactive | Potency [4]: inactive | Potency (Aromatase (Homo sapiens)): inactive | Potency [5]: inactive

Cc1cn([C@H]2C[C@H](F)[C@@H](CO)O2)c(=O)[nH]c1=O
Potency [2]: inactive | Potency [9]: inactive | Potency [3]: inactive | Potency [6]: inactive | Potency [7]: inactive | Potency [8]: inactive | Potency [4]: inactive | Potency (Aromatase (Homo sapiens)): inactive | Potency [5]: inactive
